Assay results as given in PubChem BioAssay (EPA / NIEHS).
Values joined by “and” are separate entries in the source; they are usually repeats but may differ in a detail not shown here. Equal entries are not always repeated. Results filed as inconclusive are left out. Active and inactive are the calls of the source. Rule for the calls, unless noted: active = hit-call score of the fitted dose curve at least 0.9, where 1 is the maximum; inactive = score below 0.9.

Assays:
[1] = target: Nuclear respiratory factor 1 (Homo sapiens) (UniProt Q16656); assay: ATG_NRF1_CIS: Attagene CIS-FACTORIAL HepG2 Assay for human Nuclear Respiratory Factor 1 (NRF1) Orphan Gene (AID 2282987); conditions: HepG2 NRF1 cis-element reporter, Attagene multiplex; actives raise or lower the signal
Chain of Nuclear respiratory factor 1 (Homo sapiens) (Q16656 whole entry, looked up): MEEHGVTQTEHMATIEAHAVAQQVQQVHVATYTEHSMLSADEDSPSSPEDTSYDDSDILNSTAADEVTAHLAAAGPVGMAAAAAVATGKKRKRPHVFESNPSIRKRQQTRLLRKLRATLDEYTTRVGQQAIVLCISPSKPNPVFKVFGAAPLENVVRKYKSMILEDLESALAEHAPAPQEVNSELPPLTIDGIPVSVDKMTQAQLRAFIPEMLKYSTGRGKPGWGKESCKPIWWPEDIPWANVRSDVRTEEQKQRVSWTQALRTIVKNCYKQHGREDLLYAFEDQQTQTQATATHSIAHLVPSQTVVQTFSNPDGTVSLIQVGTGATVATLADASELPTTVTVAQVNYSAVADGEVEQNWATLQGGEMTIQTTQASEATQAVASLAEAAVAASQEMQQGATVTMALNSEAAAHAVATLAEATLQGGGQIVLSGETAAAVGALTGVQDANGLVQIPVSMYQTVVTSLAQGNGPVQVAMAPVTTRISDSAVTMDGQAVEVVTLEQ
Summary of the method: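 Human hepatoma HepG2 cells carrying transfected promoter-regulated reporter units were incubated with test chemicals for 24 h. Reporter transcripts were measured by RT-PCR plus capillary electrophoresis, and endpoints derived by bidirectional fitting with DMSO as baseline.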

[2] = ATG_NFI_CIS: Attagene CIS-FACTORIAL HepG2 Assay for human Nuclear Factor I (NFI) (AID 2282989); conditions: HepG2 cis-regulatory reporter, NFI response element transcription; actives raise or lower the signal
Summary of the method: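 Cells: human liver HepG2, transiently transfected with promoter-regulated reporter transcription units. Exposure 24 h. Detection: fluorescent RT-PCR products separated by capillary electrophoresis, normalised to DMSO negative control.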

[3] = target: Myc proto-oncogene protein (Homo sapiens) (UniProt P01106); assay: ATG_Myc_CIS: Attagene CIS-FACTORIAL HepG2 Assay for human Myelocytomatosis (Myc) Proto-Oncogene Transcription Factor (AID 2282990); conditions: HepG2, Attagene cis-reporter transcription factor activity; actives raise or lower the signal
Chain of Myc proto-oncogene protein (Homo sapiens) (P01106 whole entry, looked up, the tested form may be a part): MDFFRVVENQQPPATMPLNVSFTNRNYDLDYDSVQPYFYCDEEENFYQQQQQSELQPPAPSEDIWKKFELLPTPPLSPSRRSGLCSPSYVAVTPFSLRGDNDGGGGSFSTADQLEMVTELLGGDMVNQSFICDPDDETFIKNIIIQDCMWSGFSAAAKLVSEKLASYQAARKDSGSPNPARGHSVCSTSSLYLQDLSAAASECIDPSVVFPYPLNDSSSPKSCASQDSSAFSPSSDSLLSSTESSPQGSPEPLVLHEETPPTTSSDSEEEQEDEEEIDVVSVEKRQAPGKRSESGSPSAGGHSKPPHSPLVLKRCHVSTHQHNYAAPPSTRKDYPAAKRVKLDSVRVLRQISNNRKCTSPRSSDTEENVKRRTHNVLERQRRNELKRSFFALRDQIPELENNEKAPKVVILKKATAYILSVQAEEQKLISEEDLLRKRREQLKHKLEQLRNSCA
Summary of the method: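 After 24 h chemical treatment of HepG2 cells carrying multiplexed cis-regulated reporter constructs, reporter transcripts quantified by RT-PCR and capillary electrophoresis of fluorescent fragments. Gain or loss fitted against DMSO baseline.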

[4] = ATG_NF_kB_CIS: Attagene CIS-FACTORIAL HepG2 Assay for human Nuclear Factor Kappa B (NF-kB) (AID 2282991); conditions: HepG2 Attagene cis-factorial NF-kB reporter mRNA; actives raise or lower the signal
Summary of the method: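 Multiplexed cis-reporter assay in transiently transfected HepG2. 24 h treatment; RNA isolated, RT-PCR, labelled fragments resolved by CE. DMSO baseline.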

[5] = ATG_NRF2_ARE_CIS: Attagene CIS-FACTORIAL HepG2 Assay for human Nuclear Factor Erythroid 2 Related Factor 2 (NFR2) response to Antioxidant Response Elements (ARE) (AID 2282992); conditions: HepG2 Attagene ARE/NRF2 reporter, transcription factor activity; actives raise or lower the signal;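 for AC50: reporter mRNA level measured by RT-PCR and capillary electrophoresis fluorescence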
Summary of the method: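 Transient MRTU transfection of HepG2; 24 h compound exposure; TriZol RNA, RT with oligo(dT), PCR, 6-FAM primer extension, HpaI cut, CE. Bidirectional fit vs DMSO.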

[6] = ATG_Oct_MLP_CIS: Attagene CIS-FACTORIAL HepG2 Assay for human Octamer-Binding Transcription Factor (Oct) (AID 2282993); conditions: HepG2 Attagene cis-factorial Oct reporter, mRNA; actives raise or lower the signal
Summary of the method: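 HepG2, transient MRTU transfection, cis promoter elements; 24 h dosing; RT-PCR/CE fluorescence read-out of reporter mRNA; fit both directions vs DMSO.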

[7] = target: Cellular tumor antigen p53 (Homo sapiens) (UniProt P04637); assay: ATG_p53_CIS: Attagene CIS-FACTORIAL HepG2 Assay for human p53 Transcription Factor (AID 2282994); conditions: HepG2 p53 cis-element reporter, Attagene mRNA; actives raise or lower the signal
Chain of Cellular tumor antigen p53 (Homo sapiens) (P04637 whole entry, looked up): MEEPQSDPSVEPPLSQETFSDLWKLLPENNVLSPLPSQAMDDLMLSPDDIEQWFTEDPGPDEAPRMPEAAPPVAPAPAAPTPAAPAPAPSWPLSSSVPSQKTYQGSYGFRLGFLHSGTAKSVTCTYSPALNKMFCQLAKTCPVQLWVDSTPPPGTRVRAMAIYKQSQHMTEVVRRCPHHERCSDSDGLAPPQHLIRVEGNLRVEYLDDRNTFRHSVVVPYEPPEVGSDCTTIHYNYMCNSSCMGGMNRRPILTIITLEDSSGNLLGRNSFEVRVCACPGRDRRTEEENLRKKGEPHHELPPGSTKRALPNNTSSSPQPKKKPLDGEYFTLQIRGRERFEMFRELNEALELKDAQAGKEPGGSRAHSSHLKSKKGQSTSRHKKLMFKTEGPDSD
Summary of the method: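 HepG2, transient MRTU transfection (cis promoter elements, endogenous TFs); 24 h dosing; RNA isolation, RT-PCR, 6-FAM primer extension, HpaI digest, CE fluorescence; bidirectional fit vs DMSO.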

[8] = BSK_3C_TissueFactor: BioMAP Diversity Plus: 3C Assay for Tissue Factor Biomarker Activity (AID 2282997); conditions: BioMAP 3C HUVEC, tissue factor biomarker readout; actives raise or lower the signal
Summary of the method: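 Endothelial monolayers (human umbilical vein, primary) are dosed, incubated 24 h, and assayed for Tissue Factor by ELISA; DMSO serves as negative control for bidirectional fitting.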

[9] = BSK_3C_uPAR: BioMAP Diversity Plus: 3C Assay for Urokinase-type plasminogen activator receptor (uPAR) Biomarker Activity (AID 2282998); conditions: BioMAP 3C HUVEC, uPAR biomarker ELISA; actives raise or lower the signal
Summary of the method: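 A multiplexed primary-cell system built on human umbilical vein endothelium was used, with chemical present for 24 h before reading. Cell-surface uPAR was detected by ELISA; signal change in either direction counted against DMSO.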

[10] = BSK_4H_Eotaxin3: BioMAP Diversity Plus: 4H Assay for Eotaxin 3 Biomarker Activity (AID 2283000); conditions: primary human endothelial cells (HUVEC); actives raise or lower the signal
Summary of the method: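 ELISA quantitation of CCL26 (Eotaxin-3) protein from chemically dosed human vascular endothelial cells at 24 h; increases and decreases both scored relative to DMSO-treated baseline.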

[11] = target: human Peroxisome Proliferator-activated Receptor delta (PPARd), PPARD (gene 5467) (UniProt Q03181); assay: ATG_PPARd_TRANS: Attagene TRANS-FACTORIAL HepG2 Assay for human Peroxisome Proliferator-activated Receptor delta (PPARd) (AID 2283002; active = hit-call score of the fitted dose curve at least 0.9, where 1 is the maximum)
Chain of human Peroxisome Proliferator-activated Receptor delta (PPARd), PPARD (gene 5467) (Q03181 whole entry, looked up, the tested form may be a part): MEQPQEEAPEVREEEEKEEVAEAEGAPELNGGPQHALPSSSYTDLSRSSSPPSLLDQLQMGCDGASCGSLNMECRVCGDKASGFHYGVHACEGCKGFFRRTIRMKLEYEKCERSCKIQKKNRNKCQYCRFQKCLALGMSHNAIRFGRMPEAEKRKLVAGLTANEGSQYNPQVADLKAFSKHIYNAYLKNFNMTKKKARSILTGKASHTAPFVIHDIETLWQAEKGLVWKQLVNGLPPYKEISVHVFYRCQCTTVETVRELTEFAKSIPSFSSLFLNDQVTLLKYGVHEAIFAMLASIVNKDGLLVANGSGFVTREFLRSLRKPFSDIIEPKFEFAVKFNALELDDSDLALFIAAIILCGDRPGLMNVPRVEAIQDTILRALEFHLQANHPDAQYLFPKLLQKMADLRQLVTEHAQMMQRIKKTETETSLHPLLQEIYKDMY
Summary of the method: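 Read-out is induced reporter mRNA, quantified by RT-PCR with fluorescent labelling and capillary electrophoresis after 24 h dosing. Cells are HepG2 transiently carrying multiple GAL4-UAS reporter units driven by exogenous NR-GAL4 chimeras; DMSO serves as baseline.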

[12] = read-out: Intercellular Adhesion Molecule 1 (ICAM1), ICAM1 (gene 3383); assay: BSK_3C_ICAM1: BioMAP Diversity Plus: 3C Assay for Intercellular Adhesion Molecule 1 (ICAM1) Biomarker Activity (AID 2283003); conditions: primary human endothelial cells (HUVEC); actives raise or lower the signal
Summary of the method: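 Primary human umbilical vein endothelial cells in the BioMAP 3C system were exposed to chemicals for 24 h, then ICAM-1 was quantified by ELISA. Activity was fitted bidirectionally against the DMSO negative control baseline.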

[13] = target: Retinoic acid receptor alpha (Homo sapiens) (UniProt P10276); assay: ATG_RARa_TRANS: Attagene TRANS-FACTORIAL HepG2 Assay for human Retinoic Acid Receptor alpha (RARa) (AID 2283005; active = hit-call score of the fitted dose curve at least 0.9, where 1 is the maximum)
Chain of Retinoic acid receptor alpha (Homo sapiens) (P10276 whole entry, looked up, the tested form may be a part): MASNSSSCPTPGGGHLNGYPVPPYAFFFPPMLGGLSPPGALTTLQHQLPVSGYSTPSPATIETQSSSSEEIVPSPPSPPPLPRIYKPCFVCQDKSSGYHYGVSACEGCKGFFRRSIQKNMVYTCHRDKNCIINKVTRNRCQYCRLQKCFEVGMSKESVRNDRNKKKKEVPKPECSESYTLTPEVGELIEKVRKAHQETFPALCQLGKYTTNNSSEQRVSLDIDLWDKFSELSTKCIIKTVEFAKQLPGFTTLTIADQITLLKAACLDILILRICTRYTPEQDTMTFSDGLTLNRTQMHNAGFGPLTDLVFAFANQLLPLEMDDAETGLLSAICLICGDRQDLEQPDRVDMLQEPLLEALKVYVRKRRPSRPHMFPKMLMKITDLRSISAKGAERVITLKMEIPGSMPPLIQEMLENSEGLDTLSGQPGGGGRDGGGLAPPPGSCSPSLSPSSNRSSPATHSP
Summary of the method: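 Reporter transcripts, measured by RT-PCR with fluorescent labeling and capillary electrophoresis after 24 h dosing, reflect activity of an exogenous human RARa–GAL4 fusion in transiently transfected HepG2. Fitted for increase relative to DMSO.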

[14] = BSK_3C_Proliferation: Cell Proliferation Assessment in the BioMAP Diversity Plus: 3C Assay (AID 2283006); conditions: primary human endothelial cells (HUVEC);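 for AC50: potency may reflect either rise or fall in cell number versus DMSO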
Summary of the method: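 Human umbilical vein endothelial cells were grown sub-confluent and exposed to chemical for 48 h, then fixed with 10% TCA and stained with 0.1% sulforhodamine B; absorbance at 560 nm gave relative cell number, fitted bidirectionally against DMSO baseline.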

[15] = target: Peroxisome proliferator-activated receptor gamma (Homo sapiens) (UniProt P37231); assay: ATG_PPARg_TRANS: Attagene TRANS-FACTORIAL HepG2 Assay for human Peroxisome Proliferator-activated Receptor-gamma (PPARg) (AID 2283007; active = hit-call score of the fitted dose curve at least 0.9, where 1 is the maximum)
Chain of Peroxisome proliferator-activated receptor gamma (Homo sapiens) (P37231 whole entry, looked up): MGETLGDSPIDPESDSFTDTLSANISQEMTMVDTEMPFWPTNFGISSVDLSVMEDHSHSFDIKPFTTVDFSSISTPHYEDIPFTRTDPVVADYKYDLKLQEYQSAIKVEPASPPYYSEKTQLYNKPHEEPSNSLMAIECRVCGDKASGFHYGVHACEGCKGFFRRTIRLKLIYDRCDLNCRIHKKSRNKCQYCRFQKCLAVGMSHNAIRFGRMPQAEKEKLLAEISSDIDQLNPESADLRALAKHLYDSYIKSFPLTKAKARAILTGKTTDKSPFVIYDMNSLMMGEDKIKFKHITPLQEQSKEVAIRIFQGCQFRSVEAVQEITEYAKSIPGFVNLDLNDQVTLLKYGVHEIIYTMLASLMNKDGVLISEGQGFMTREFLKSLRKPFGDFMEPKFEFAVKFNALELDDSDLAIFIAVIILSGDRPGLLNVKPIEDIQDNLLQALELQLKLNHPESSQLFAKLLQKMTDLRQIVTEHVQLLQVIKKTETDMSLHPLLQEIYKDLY
Summary of the method: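 Human hepatoma HepG2, transient MRTU transfection, 24 h treatment. mRNA reporter signal by RT-PCR plus capillary electrophoresis, fluorescence detection; fitted for increase over DMSO negative control.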

[16] = target: Nuclear receptor subfamily 1 group I member 2 (Homo sapiens) (UniProt O75469); assay: ATG_PXR_TRANS: Attagene TRANS-FACTORIAL HepG2 Assay for human Pregnane X Receptor (PXR) (AID 2283008; active = hit-call score of the fitted dose curve at least 0.9, where 1 is the maximum)
Chain of Nuclear receptor subfamily 1 group I member 2 (Homo sapiens) (O75469 whole entry, looked up, the tested form may be a part): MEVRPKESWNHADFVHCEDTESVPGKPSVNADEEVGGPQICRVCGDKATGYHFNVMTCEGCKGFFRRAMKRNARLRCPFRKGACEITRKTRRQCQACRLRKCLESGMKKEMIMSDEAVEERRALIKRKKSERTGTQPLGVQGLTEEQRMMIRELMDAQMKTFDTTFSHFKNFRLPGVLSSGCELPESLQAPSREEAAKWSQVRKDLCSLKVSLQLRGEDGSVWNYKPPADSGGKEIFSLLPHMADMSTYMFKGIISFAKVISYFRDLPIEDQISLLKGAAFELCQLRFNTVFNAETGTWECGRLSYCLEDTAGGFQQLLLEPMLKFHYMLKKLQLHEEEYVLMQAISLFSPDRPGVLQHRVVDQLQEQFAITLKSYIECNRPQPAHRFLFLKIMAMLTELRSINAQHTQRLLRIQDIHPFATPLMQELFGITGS
Summary of the method: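 Read-out is fluorescence of labelled reporter cDNA fragments separated by capillary electrophoresis after RT-PCR and HpaI digestion. Source: HepG2 cells carrying PXR-GAL4/UAS reporter constructs, treated 24 h; activity fitted upward relative to DMSO.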

[17] = BSK_3C_VCAM1: BioMAP Diversity Plus: 3C Assay for Vascular cell adhesion molecule 1 (VCAM1) Biomarker Activity (AID 2282999); conditions: BioMAP 3C HUVEC, VCAM1 ELISA, cytokine-stimulated; actives raise or lower the signal
Summary of the method: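 Endothelial cells from human umbilical vein are treated with test chemical. At 24 h, VCAM-1 is measured by ELISA, and responses in either direction are fitted relative to DMSO.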

[18] = target: human Peroxisome Proliferator-activated Receptor alpha (PPARa), PPARA (gene 5465) (UniProt Q07869); assay: ATG_PPARa_TRANS: Attagene TRANS-FACTORIAL HepG2 Assay for human Peroxisome Proliferator-activated Receptor alpha (PPARa) (AID 2283001; active = hit-call score of the fitted dose curve at least 0.9, where 1 is the maximum)
Chain of human Peroxisome Proliferator-activated Receptor alpha (PPARa), PPARA (gene 5465) (Q07869 whole entry, looked up, the tested form may be a part): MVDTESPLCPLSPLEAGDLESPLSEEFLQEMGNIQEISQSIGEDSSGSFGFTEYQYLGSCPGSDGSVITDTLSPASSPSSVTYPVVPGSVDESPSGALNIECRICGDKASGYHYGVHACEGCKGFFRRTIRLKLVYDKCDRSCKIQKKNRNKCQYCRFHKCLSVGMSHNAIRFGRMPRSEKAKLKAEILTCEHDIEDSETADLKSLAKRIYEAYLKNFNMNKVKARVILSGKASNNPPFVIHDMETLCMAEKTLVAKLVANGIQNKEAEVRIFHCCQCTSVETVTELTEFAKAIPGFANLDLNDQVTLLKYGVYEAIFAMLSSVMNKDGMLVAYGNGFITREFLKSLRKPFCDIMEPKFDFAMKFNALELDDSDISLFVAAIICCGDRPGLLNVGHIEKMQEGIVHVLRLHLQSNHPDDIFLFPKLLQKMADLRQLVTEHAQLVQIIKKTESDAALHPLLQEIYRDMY
Summary of the method: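 Reporter transcripts from GAL4-UAS units in transfected HepG2 were quantified 24 h after dosing. Detection used reverse transcription, PCR, fluorescent primer extension and capillary electrophoresis, with DMSO as baseline.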

Measured: AC50

O=S(=O)(O)CCC(F)(F)C(F)(F)C(F)(F)C(F)(F)F
not listed: [17] | [18]
inactive: all other assays above

C=CC(=O)OCC(F)(F)C(F)(F)C(F)(F)C(F)(F)C(F)(F)C(F)(F)C(F)(F)C(F)F
active: [4] 80200 nM | [5] 58200 nM | [14] 20.8 µM and 24.1 µM | [15] 37600 nM
not listed: [13]
inactive: all other assays above

OCCCCC(F)(F)C(F)(F)C(F)(F)C(F)(F)F
not listed: [13] | [16] | [17]
inactive: all other assays above

NC(=O)C(F)(F)C(F)(F)C(F)(F)F
not listed: [11] | [13] | [15] | [16] | [17]
inactive: all other assays above

FC(F)(F)C(F)(F)C(F)(F)CC1CO1 (stereo not drawn)
not listed: [11] | [13] | [15]
inactive: all other assays above

C=C(C)C(=O)OCC(F)(F)C(F)(F)C(F)(F)C(F)F
not listed: [15] | [17]
inactive: all other assays above

CCN=C1C=CC(=C(c2ccc(N(CC)CC)cc2)c2ccc(N(CC)CC)cc2)c2ccccc21
inactive: [2] | [3] | [4] | [15] | [16]
active: [1] 1040 nM | [5] 81.1 nM | [6] 566 nM | [7] 917 nM | [8] 1.96 µM and 1.79 µM | [9] 3.95 µM and 1.39 µM | [17] 2.64 µM and 2.81 µM | [10] 1740 nM | [12] 3.69 µM and 3.76 µM | [14] 888 nM and 871 nM

NC(=O)C(F)(F)C(F)(F)C(F)(F)C(F)(F)C(N)=O
not listed: [13] | [17]
inactive: all other assays above
